Records with an inconclusive call do not appear. Activity calls are given as the source filed them. Unless noted, calls come from the whole dose curve; as a rule, active = well fitted curve in the direction sought with a large enough effect in the repeat runs; inconclusive = weak or mixed curves; inactive = no such curve, though single readings can be large; an effect the other way counts as inactive or inconclusive.
Assays:
[1] = qHTS assay for small molecules that induce genotoxicity in human embryonic kidney cells expressing luciferase-tagged ATAD5 (AID 651632); note: nearly all actives have a fitted effect of over 15% in size; note: potency is the fitted concentration of half-maximal effect
Method in brief: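 HEK293T cells carrying luciferase-tagged ATAD5 were given compound or DMSO vehicle and incubated 16 hr at 37C, 5% CO2. Luciferase activity was read after 30 min at room temperature with Amplite; a rise signals genotoxic stress.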

[2] = qHTS assay for small molecule agonists of the p53 signaling pathway - cell viability (AID 651633; calls by dose curve; note: nearly all actives have a fitted effect of over 30% in size; note: potency is the fitted concentration of half-maximal effect)
Method in brief: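 Viability counter-read: CellTiter-Glo luminescence (30 min, room temperature) in the same p53RE-bla plates. These plates had been exposed to compounds for 16 h at 37 C.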

[3] = qHTS assay for small molecules that induce genotoxicity in human embryonic kidney cells expressing luciferase-tagged ATAD5 - cell viability (AID 651634; calls by dose curve; note: nearly all actives have a fitted effect of over 25% in size)
Method in brief: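 HEK293T cells carrying luciferase-tagged ATAD5, 2,000 cells/well, exposed to compound for 15.5 hr at 37C. Viability read as live-cell protease activity by CellTiter-Fluor fluorescence after 30 min at 37C.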

[4] = qHTS assay for small molecule disruptors of the mitochondrial membrane potential - cell viability (AID 720634; calls by dose curve;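 note: human HepG2 liver cancer cells; series mostly up to about 83 µM; nearly all actives have a fitted effect of over 20% in size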)
Method in brief: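 HepG2 cells, 2,000 per well, attached overnight, then treated 1 hr at 37 C, 5% CO2. Viability read as ATP by CellTiter-Glo luminescence after 30 min at room temperature. Read in the same wells as the m-MPI membrane-potential dye assay.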

[5] = qHTS assay for small molecule disruptors of the mitochondrial membrane potential (AID 720635); note: potency is the fitted concentration of half-maximal effect
Method in brief: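 Mitochondrial membrane potential tracked with Mito-MPS dye, red aggregates (ex 540/em 590 nm) against green monomers (ex 490/em 535 nm). Compound treatment 1 hr at 37C, dye 30 min in HepG2.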

[6] = qHTS assay to test for compound auto fluorescence at 590 nm (red) in HepG2 cells (AID 720674)
Method in brief: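 We screened compounds on adherent HepG2 cells, incubating them for an hour at 37 C in 5% CO2 before reading emission at 590 nm under 540 nm excitation; values reflect equivalence to Rose Bengal sodium fluorescence.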

[7] = qHTS assay to test for compound auto fluorescence at 535 nm (green) in HepG2 cells (AID 720675)
[8] = qHTS assay to test for compound auto fluorescence at 460 nm (blue) in HEK293 cells (AID 720678)
Method in brief: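 Blue-channel (Ex/Em 405/460 nm) intensity measured in HEK293 cultures after overnight compound exposure at 37C; signal expressed relative to triamterene. Cells plated 2,000 per well in 10% dialyzed FBS medium and allowed 4-5 hr to attach.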

[9] = qHTS assay to test for compound auto fluorescence at 590 nm (red) in HEK293 cells (AID 720679)
Method in brief: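 Red-channel autofluorescence (Ex/Em 540/590 nm; Rose Bengal sodium reference) was measured after overnight 37C, 5% CO2 exposure of attached HEK293 cells, 2,000 per well in medium with 10% dialyzed FBS.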

[10] = qHTS assay to test for compound auto fluorescence at 535 nm (green) in HEK293 cell free culture (AID 720682)
Method in brief: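 DMEM + 10% FBS, cell-free; cpd or DMSO pinned in; Ex485/Em535 read; output as fluorescein-equivalent signal.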

[11] = qHTS assay to test for compound auto fluorescence at 590 nm (red) in HEK293 cell free culture (AID 720683)
Method in brief: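 Red-channel autofluorescence of compounds in culture medium (DMEM, 10% FBS), no cells, measured at 540/590 nm. Rose Bengal sodium is the reference fluorophore for equivalence.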

[12] = qHTS assay to test for compound auto fluorescence at 590 nm (red) in HepG2 cell free culture (AID 720684)
Method in brief: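 Plate contents were MEM with 10% FBS plus test compound or DMSO, no cells. Fluorescence was recorded with 540 nm excitation and 590 nm emission.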

[13] = qHTS assay to test for compound auto fluorescence at 460 nm (blue) in HepG2 cell free culture (AID 720685)
Method in brief: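 Compound (23 nL) or DMSO pinned into cell-free MEM with 10% FBS; blue fluorescence read at 405/460 nm excitation/emission, expressed as auto-fluorescence equivalency to triamterene.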

[14] = qHTS assay to test for compound auto fluorescence at 535 nm (green) in HepG2 cell free culture (AID 720686)
[15] = qHTS assay to test for compound auto fluorescence at 460 nm (blue) in HepG2 cells (AID 720687)
Method in brief: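 Blue-channel autofluorescence (Ex/Em 405/460 nm, triamterene-equivalent) was measured after 1 hr compound exposure at 37 C, 5% CO2. Cells were HepG2, plated overnight at 37 C in MEM plus 10% FBS.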

[16] = target: Glucocorticoid receptor (Homo sapiens) (UniProt P04150); assay: qHTS assay to identify small molecule agonists of the glucocorticoid receptor (GR) signaling pathway (AID 720691; active = well fitted activation curve with a large enough effect in the signal ratio in the repeat runs, not every such curve was filed as active; the % refers to the signal ratio; note: potency is the fitted concentration of half-maximal effect)
Sequence of Glucocorticoid receptor (Homo sapiens) (P04150 whole entry, looked up): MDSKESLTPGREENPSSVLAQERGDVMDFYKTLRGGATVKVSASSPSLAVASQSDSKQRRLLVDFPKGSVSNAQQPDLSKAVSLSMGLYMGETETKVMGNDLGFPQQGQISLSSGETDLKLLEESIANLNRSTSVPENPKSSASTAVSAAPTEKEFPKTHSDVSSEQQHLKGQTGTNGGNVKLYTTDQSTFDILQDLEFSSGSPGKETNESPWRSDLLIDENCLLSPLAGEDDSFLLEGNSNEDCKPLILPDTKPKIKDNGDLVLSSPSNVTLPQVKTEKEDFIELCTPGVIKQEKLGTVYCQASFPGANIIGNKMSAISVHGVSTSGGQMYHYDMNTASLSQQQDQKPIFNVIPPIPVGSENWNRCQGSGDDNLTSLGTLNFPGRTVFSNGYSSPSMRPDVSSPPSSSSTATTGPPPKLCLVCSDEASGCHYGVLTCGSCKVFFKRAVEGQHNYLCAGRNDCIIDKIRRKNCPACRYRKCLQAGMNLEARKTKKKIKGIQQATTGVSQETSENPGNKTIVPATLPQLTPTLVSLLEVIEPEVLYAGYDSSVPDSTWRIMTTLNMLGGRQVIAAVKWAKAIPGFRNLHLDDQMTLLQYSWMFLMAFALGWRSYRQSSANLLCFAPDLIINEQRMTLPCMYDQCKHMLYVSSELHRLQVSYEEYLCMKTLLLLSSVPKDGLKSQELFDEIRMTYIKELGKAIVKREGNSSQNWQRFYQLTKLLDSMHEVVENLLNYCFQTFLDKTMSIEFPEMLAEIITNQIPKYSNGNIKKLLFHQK
Method in brief: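 GR-bla HeLa cells carrying a GRE-driven beta-lactamase reporter, exposed to compounds for 18 h at 37 C. Reporter activation read as fluorescence after 2 h with LiveBLAzer B/G FRET substrate at room temperature.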

[17] = target: Glucocorticoid receptor (Homo sapiens) (UniProt P04150); assay: qHTS assay to identify small molecule antagonists of the glucocorticoid receptor (GR) signaling pathway (AID 720692; active = well fitted inhibition curve with a large enough effect in the signal ratio in the repeat runs, not every such curve was filed as active; the % refers to the signal ratio)
Method in brief: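 GR-bla HeLa cells carrying a GRE-driven beta-lactamase reporter received compound after 4 h plating, then dexamethasone (5 nM final). After 18 h at 37C, the FRET substrate was loaded for 2 h at room temperature and fluorescence read.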

[18] = qHTS assay to test for compound auto fluorescence at 535 nm (green) in HEK293 cells (AID 720680)
[19] = qHTS assay to test for compound auto fluorescence at 460 nm (blue) in HEK293 cell free culture (AID 720681)
Method in brief: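 Blue fluorescence (Ex 405/Em 460 nm, triamterene-equivalent) was read immediately after pin transfer of compound or DMSO into medium (DMEM, 10% FBS) without cells.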
% is set by controls: 0 for no effect and ±100 for the full control effect.

CN(C)CCCNCCCN
inactive: Potency [1] | Potency [2] | Potency [3] | Potency [4] | Potency [5] | outcome [6] | outcome [7] | Potency [8] | outcome [9] | outcome [10] | outcome [11] | outcome [12] | Potency [13] | outcome [14] | Potency [15] | Potency [16] | Potency [17]

CCCCc1cc2ccccc2c(OCCN(C)C)n1
active: Potency [16] 1.02 µM
inactive: Potency [1] | Potency [2] | Potency [3] | Potency [4] | fluorescence, relative to Rose Bengal [6] 0.0286% [at 18.6 µM] | fluorescence, % of fluorescein control [7] 0.0129% [at 18.6 µM] | fluorescence, % of triamterene [8] 0.0451% [at 18.6 µM] | fluorescence, % of fluorescent control [9] -0.0036% [at 18.6 µM] | fluorescence, % of fluorescein [18] -0.0691% [at 18.6 µM] | fluorescence, % of fluorescent control [19] -0.0502% [at 18.6 µM] | activity change [10] -0.13% [at 18.6 µM] | fluorescence, % of fluorescent control [11] 0.0019% [at 18.6 µM] | fluorescence, % of Rose Bengal [12] 0.586% [at 18.6 µM] | fluorescence, % of fluorescent control [13] -0.0015% [at 18.6 µM] | fluorescence, % of fluorescein control [14] 0.0394% [at 18.6 µM] | fluorescence, % of fluorescent control [15] -0.0043% [at 18.6 µM]

NC1CCN(c2nc3c(cc2F)c(=O)c(C(=O)O)cn3-c2ccc(F)cc2F)C1 (stereo unspecified)
inactive: Potency [1] | Potency [2] | Potency [3] | Potency [4] | Potency [5] | outcome [6] | outcome [7] | Potency [8] | outcome [9] | outcome [18] | Potency [19] | outcome [10] | outcome [11] | outcome [12] | outcome [14] | Potency [15] | Potency [16]

O=C(NS(=O)(=O)/C=C/c1cccs1)c1ccc(F)cc1Br
active: Potency [1] 1.37 µM | Potency [5] 61.1 µM
inactive: Potency [2] | Potency [3] | Potency [4] | outcome [6] | outcome [7] | Potency [8] | outcome [9] | Potency [19] | outcome [11] | outcome [12] | Potency [13] | outcome [14] | Potency [15]

CCOc1nc2cccc(C(=O)O)c2n1Cc1ccc(-c2ccccc2-c2nn[nH]n2)cc1
inactive: Potency [1] | Potency [3] | Potency [4] | outcome [6] | outcome [7] | Potency [8] | outcome [9] | outcome [18] | Potency [19] | outcome [11] | outcome [12] | Potency [13] | outcome [14]
active: Potency [2] 29.8 µM | Potency [5] 8.41 µM

O=C(Cl)c1c(Cl)cccc1Cl
inactive: Potency [1] | Potency [2] | Potency [3] | Potency [4] | Potency [5] | outcome [6] | outcome [7] | Potency [8] | outcome [9] | Potency [19] | outcome [10] | outcome [11] | outcome [12] | Potency [13] | outcome [14] | Potency [15] | Potency [16]

O=C(NN1CCCC1)NS(=O)(=O)c1ccc(Cl)cc1
inactive: Potency [1] | Potency [2] | Potency [3] | Potency [4] | outcome [6] | outcome [7] | Potency [8] | outcome [9] | outcome [18] | Potency [19] | outcome [10] | outcome [11] | outcome [12] | Potency [13] | outcome [14] | Potency [15] | Potency [16] | Potency [17]

Source: PubChem BioAssay (Tox21)
